Screening data deposited in PubChem by The Scripps Research Institute Molecular Screening Center.
PAFAH1B2 inh: inhibitors of human PAFAH1B2; P68402; recombinant PAFAH1B2, FP-rhodamine activity probe, fluorescence polarization; inhibition, % at 3.39 µM; 1.2% of 340,000 active; AID 492953;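 active = inhibition above the mean of all tested compounds plus 3 SD, cut at about 24% in these data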
Target sequence (P68402 whole entry, looked up): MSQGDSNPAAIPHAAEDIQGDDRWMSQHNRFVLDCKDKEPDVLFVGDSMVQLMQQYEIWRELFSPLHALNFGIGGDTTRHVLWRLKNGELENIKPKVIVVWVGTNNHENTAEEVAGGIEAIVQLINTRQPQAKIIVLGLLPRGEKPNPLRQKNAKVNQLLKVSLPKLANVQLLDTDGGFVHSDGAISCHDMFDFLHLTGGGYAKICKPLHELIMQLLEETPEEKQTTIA
PAFAH1B3 inh: blocks human PAF acetylhydrolase 1B catalytic subunit 3. recombinant PAFAH1B3, FP-rhodamine probe, fluorescence polarization. inhibition, % at 3.39 µM. 0.28% of 340,000 active;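 active = inhibition above the screen-wide average of all tested compounds plus 3 SD, cut at about 25% in these data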
pPAFAH FP inh: pPAFAH (human) enzyme inhibition; Q13093; recombinant pPAFAH, FP-rhodamine probe fluorescence polarization; inhibition, % at 3.39 µM; 1.5% of 330,000 active;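 active = inhibition above the mean inhibition across the screen plus 3 SD, cut at about 25% in these data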;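 note: inhibitors block binding of the rhodamine activity-based probe so polarization drops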
Target sequence (Q13093 whole entry, looked up): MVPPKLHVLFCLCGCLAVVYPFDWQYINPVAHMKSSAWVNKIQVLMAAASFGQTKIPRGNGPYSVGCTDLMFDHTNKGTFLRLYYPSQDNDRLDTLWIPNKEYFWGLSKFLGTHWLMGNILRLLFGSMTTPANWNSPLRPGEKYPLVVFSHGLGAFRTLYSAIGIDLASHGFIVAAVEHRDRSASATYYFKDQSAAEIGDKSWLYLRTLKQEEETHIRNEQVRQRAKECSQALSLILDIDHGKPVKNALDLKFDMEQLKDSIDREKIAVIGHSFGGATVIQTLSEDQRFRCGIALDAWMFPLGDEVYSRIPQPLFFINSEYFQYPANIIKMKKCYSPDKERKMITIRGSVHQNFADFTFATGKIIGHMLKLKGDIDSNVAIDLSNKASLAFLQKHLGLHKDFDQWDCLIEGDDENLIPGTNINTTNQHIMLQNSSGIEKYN
TCR CD3 inh: blocks the human TCR-CD3 interaction; TAMRA-labeled TCR probe fluorescence, biochemical; inhibition, % at 9.4 µM; 0.37% of 360,000 active; AID 651800; in the data active = inhibition above about 19%;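 note: recombinant mutant TCR 2C K166C tagged with TAMRA read by polarization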
PAFAH2 inh: PAFAH2 (human) inhibition. Q99487. recombinant PAFAH2, FP-rhodamine activity probe, fluorescence polarization. inhibition, % at 3.39 µM. 0.99% of 340,000 active. AID 492956;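 active = inhibition above the mean over all tested compounds plus 3 SD, cut at about 30% in these data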;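 note: inhibitors block probe labeling of enzyme so polarization drops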
Numbers stand for hits; – = inactive; · = no result shown. Compounds with a hit are over-represented: about 2.7% of the library has one in this group of screens.

SMILES | PAFAH1B2 inh | PAFAH1B3 inh | pPAFAH FP inh | TCR CD3 inh | PAFAH2 inh
CCOc1cccc(NC(=O)CSc2sc3c(O)cc(=O)[nH]c3c2C#N)c1 | – | – | – | – | –
COc1ccc(OC)c(C(c2c(C)[nH][nH]c2=O)c2c(C)[nH][nH]c2=O)c1 | – | – | – | – | –
c1ccc(C2Nc3cccc4cccc(c34)N2)cc1 | – | – | – | – | –
CC1CCN(S(=O)(=O)c2ccc(NC(=O)C3CC3)cc2)CC1 | 25 | – | – | – | –
O=C(O)c1ccc(NS(=O)(=O)c2cccc(S(=O)(=O)c3ccc(Cl)c(Cl)c3)c2)cc1 | – | – | – | · | 73
COc1ccc(S(=O)(=O)N2c3ccc(F)cc3CCC2C)cc1 (stereo not given) | 27 | – | – | – | –
CC(C)=CCCC1=CC[C@H]2[C@@H](C1)C(C(C)C)=CC(=O)[C@@]2(C)O | · | · | · | – | ·
COc1ccc(-c2ccc3c(n2)CCCN3S(=O)(=O)c2ccc(F)cc2)cc1 | · | · | · | – | ·
COc1ccc(-c2ccc3c(n2)CCCN3S(=O)(=O)c2ccc(C(F)(F)F)cc2)cc1 | · | · | · | – | ·
Cc1cc2[nH]c(=O)c(=O)[nH]c2cc1S(=O)(=O)NCC(C)c1ccccc1 (stereo not given) | · | · | · | – | ·
N#Cc1c(SCC(=O)Nc2ccccc2C(F)(F)F)sc2c(O)cc(=O)[nH]c12 | – | – | 27.3 | – | –
COc1ccc([C@@H]2CC=C(C(=O)O)[C@H](c3cccc(Cl)c3)N2S(=O)(=O)c2ccccc2C)cc1 | 26 | – | – | – | –
O=C(O)c1ccccc1NS(=O)(=O)c1ccc(NN=Cc2ccccc2F)c([N+](=O)[O-])c1 | – | – | 51.1 | – | –
C=CCn1c(SCC(=O)c2ccc(O)c(O)c2)nnc1-c1cccc(Cl)c1 | – | – | 28 | – | 39
COc1cccc(C(=O)NNC(=O)c2ccccc2)c1 | – | – | · | – | –
S=C(NCCN1CCOCC1)N/N=C/c1cccs1 | – | – | – | – | –
O=C(N[C@H](Cc1ccccc1)C(=O)NCCCc1ccccc1)[C@H]1O[C@@H](n2ccc(=O)[nH]c2=O)[C@H](O)[C@@H]1O | · | · | · | – | ·
O=C(N[C@@H](Cc1cccnc1)C(=O)N1CCC[C@H]1C(=O)NCCc1ccccc1Cl)c1ccco1 | · | · | · | – | ·
COc1ccccc1NC(=O)c1cc2c(CO)cnc(C)c2oc1=Nc1cccc(C(N)=O)c1 | – | – | 25 | – | –
C#CCN1C[C@@]2(O)CC[C@@H](O)[C@@H](OC)[C@@H]2[C@@]1(C)[C@H](O)CC=C(C)C | · | · | · | – | ·
O=C(Nc1ccc(C(=O)N2CCOCC2)cc1)C1CC1 | – | – | · | – | –
CCC(CC)C(=O)Nc1cccc(C(=O)Nc2ccc(S(=O)(=O)Nc3ccc(C)cc3)cc2)c1 | – | – | – | 23.9 | –
Cc1ccc(-c2csc(NCCn3c(C)nc4cc(C(F)(F)F)ccc43)n2)cc1 | 36.7 | – | – | – | –
C=CCn1c(SCc2nc3sc(C(=O)O)c(C)c3c(=O)[nH]2)nnc1-c1ccc(C(C)(C)C)cc1 | – | – | 26.1 | – | –
Nc1ncc(N=Nc2cc(C(=O)O)ccc2Cl)s1 | – | – | 26 | – | –
SMILES | PAFAH1B2 inh | PAFAH1B3 inh | pPAFAH FP inh | TCR CD3 inh | PAFAH2 inh
Cc1c(C)c2ccc(OC(C)C(=O)N[C@@H](Cc3c[nH]c4ccccc34)C(=O)O)c(C)c2oc1=O (stereo not given in full) | 24.5 | – | – | – | –
O=C(O)c1ccccc1C(=O)Nc1cc(C(F)(F)F)ccc1N1CCCC1 | – | – | 30 | – | –
O=C(c1ccc(CS(=O)(=O)Cc2ccc(Cl)cc2)o1)N1CCCC1 | – | – | 25.9 | – | –
CCN(CC(=O)Nc1c(F)cccc1F)C(=O)C1CCCN(C(=O)c2ccc(Cl)cc2)C1 (stereo not given) | – | – | – | – | –
CCN1CCN(c2ccc(S(=O)(=O)N3CCCCC3)cc2NC(=O)/C=C/c2cc(OC)ccc2OC)CC1 | – | – | 26.2 | – | –
NS(=O)(=O)c1ccc(-c2ccc(/C=C3\SC(=S)N(C4CCS(=O)(=O)C4)C3=O)o2)cc1 (stereo not given) | – | – | 25 | – | –
CCc1ccc2nc(NC(=O)C3CSC4(C)CCC(=O)N34)sc2c1 (stereo not given) | – | – | – | – | –
N#Cc1c(N2CCN(c3ccc(F)cc3)CC2)nc(N)c2c(N)nc3c(c12)CC(=O)N3C1CC1 | – | – | · | – | –
Cc1nn(C(=O)c2ccco2)c(C)c1Sc1ccccc1 | – | – | – | – | 52
O=C(CSCc1ccco1)c1ccc(Cl)s1 | · | · | 25 | · | ·
O=C(NCCC1=CCCCC1)c1ccc(Cl)c(S(=O)(=O)Nc2ccccc2)c1 | 28 | – | – | – | –
COc1ccc(C2=Nc3cccc4cccc(c34)N2)cc1 | – | – | – | – | –
COCCNC(=S)Nc1ccc(N2CCOCC2)c(S(=O)(=O)Nc2ccc(Cl)cc2)c1 | · | · | · | – | ·
Cc1c(OC(C)C(=O)NC(Cc2c[nH]c3ccc(O)cc23)C(=O)O)ccc2c1oc(=O)c1ccccc12 (stereo not given) | – | – | – | – | –
CN(C1=C(NC(=O)c2ccccc2)C(=O)c2ccccc2C1=O)C1CCS(=O)(=O)C1 (stereo not given) | – | 51 | – | – | 38
Cc1ccc(N=Cc2cc3c(cc2[N+](=O)[O-])OCO3)cc1[N+](=O)[O-] | · | · | 30.9 | – | ·
CCNc1ccc(C(=O)N/N=C/c2c(C)nn(-c3ccccc3)c2N2CCCC2)cc1[N+](=O)[O-] | – | – | – | – | –
O=S(=O)(c1ccccc1)c1cnn(-c2ccccc2)c1-c1ccc(F)cc1 | 28.1 | – | – | – | –
Oc1ccc(CNc2ccccc2)c2cccnc12 | – | 26.0 | – | · | –
CC1(C(=O)Nc2cccc(C(F)(F)F)c2)Cc2c(-c3ccccc3)ccnc2O1 (stereo not given) | · | · | · | – | ·
COc1cc(CNc2ccc(N3CCCC3)cc2)cc(Cl)c1OC | – | – | 28 | – | –
CC1CCN(S(=O)(=O)c2ccc3c(c2)oc(=O)n3C)CC1 | 25 | – | – | – | –
O=C(Nc1nncs1)c1cccc(S(=O)(=O)N2CCCC2)c1 | – | – | – | – | –
COc1ccccc1NC(=S)NCCc1ccc(Cl)cc1 | 34 | – | – | – | –
CCC(CC)COC(=O)C1=C(C)NC(=O)NC1c1ccc(N(C)C)cc1 (stereo not given) | 28 | – | – | – | –
SMILES | PAFAH1B2 inh | PAFAH1B3 inh | pPAFAH FP inh | TCR CD3 inh | PAFAH2 inh
CC1CCCC(NC(=O)COC(=O)Cc2ccc(Br)cc2)C1C (stereo not given) | · | · | 24.8 | – | ·
O=S(=O)(Nc1ccc(Nc2ccccc2)cc1)c1ccc(F)cc1 | – | – | 26 | – | –
CCOc1ccc(CCNC(=O)CN2C(=O)NC3(CCCCCC3)C2=O)cc1OCC | – | – | – | – | –
COC(=O)c1cc2c(c3c4cc(OC)ccc4n(S(=O)(=O)c4cccc(C)c4)c13)C(=O)N(Cc1ccc(N(C)C)cc1)C2 | · | · | · | – | ·
CCC(c1ccccc1)c1nc(-c2ccccn2)no1 (stereo not given) | 27 | – | – | – | –
CCCCn1c(C23CC4CC(CC(C4)C2)C3)n[nH]c1=S | 29 | – | – | – | –
CO[C@H]1O[C@H](C)[C@@H](O)C[C@H]1NC(=O)OCc1ccccc1 | – | – | – | – | –
COc1cccc(C(=O)N[C@@H](Cc2cccnc2)C(=O)N2CCC[C@H]2C(=O)NCc2ccccc2)c1 | · | · | · | – | ·
